“And” between values parts separate entries of the source, which are not always exact repeats. Equal values may be shown once. Screen size: about 5,500 compounds; about 2,000 (36%) were called active. About 18% were inconclusive and are not listed. This is one part of the list. Values without a mark were called inactive. Rule as the data show it: active = normalized growth mostly below about 0.91 (no sharp cut-off); inconclusive = no clear call, values can overlap the other calls; inactive = mostly above about 0.92.
Test: chemical genetic growth profiling, strain panel (AID 1159580);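 also: tested at 20 µM; growth read once vehicle control cultures reached saturation at 30 °C; 1 = growth at the plate median or of vehicle wells; lower values mean less growth of the strain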
Details: S. cerevisiae deletion strains, growth OD

CO[C@H]1/C=C/O[C@@]2(C)Oc3c(C)c(O)c4c(O)c(c(/C=N/N5CCN(C)CC5)c(O)c4c3C2=O)NC(=O)/C(C)=C\C=C\C(C)[C@H](O)[C@@H](C)[C@@H](O)[C@@H](C)[C@@H](OC(C)=O)[C@@H]1C (stereo partly specified)
normalized growth (locus YAL013W, strain DEP1, hits give low values): 1
normalized growth (locus YAL021C, strain ccr4, hits give low values): 1.01
normalized growth (locus YAL026C, strain drs2, hits give low values): 1.02
normalized growth (locus YAL030W, strain snc1, hits give low values): 1.02
normalized growth (locus YBL061C, strain skt5, hits give low values): 1.03
normalized growth (locus YBR009C, strain hhf1, hits give low values): 1.02
normalized growth (locus YBR021W, strain FUR4, hits give low values): 0.998
normalized growth (locus YBR023C, strain chs3, hits give low values): 1.03
normalized growth (locus YBR171W, strain sec66, hits give low values): 1.03
normalized growth (locus YBR229C, strain ROT2, hits give low values): 1
normalized growth (locus YBR231C, strain swc5, hits give low values): 1.03
normalized growth (locus YBR279W, strain paf1, hits give low values): 1
normalized growth (locus YCL011C, strain gbp2, hits give low values): 1.02
normalized growth (locus YCL016C, strain dcc1, hits give low values): 1.01
normalized growth (locus YCL029C, strain bik1, hits give low values): 1.02
normalized growth (locus YCL061C, strain MRC1, hits give low values): 1.02
normalized growth (locus YCL069W, strain vba3, hits give low values): 1.03
normalized growth (locus YCR088W, strain abp1, hits give low values): 1.03
normalized growth (locus YDL005C, strain med2, hits give low values): 1.02
normalized growth (locus YDL035C, strain GPR1, hits give low values): 0.996
normalized growth (locus YDL040C, strain nat1, hits give low values): 1.02
normalized growth (locus YDL074C, strain BRE1, hits give low values): 1.04
normalized growth (locus YDL101C, strain DUN1, hits give low values): 1.03
normalized growth (locus YDL185W, strain tfp1, hits give low values): 1.01
normalized growth (locus YDL192W, strain arf1, hits give low values): 1.02
normalized growth (locus YDR001C, strain nth1, hits give low values): 1.02
normalized growth (locus YDR069C, strain doa4, hits give low values): 1.01
normalized growth (locus YDR101C, strain arx1, hits give low values): 1.01
normalized growth (locus YDR137W, strain rgp1, hits give low values): 0.803 (active)
normalized growth (locus YDR159W, strain sac3, hits give low values): 1.03
normalized growth (locus YDR162C, strain NBP2, hits give low values): 1.01
normalized growth (locus YDR195W, strain ref2): 1.09
normalized growth (locus YDR297W, strain sur2, hits give low values): 1.01
normalized growth (locus YDR318W, strain mcm21, hits give low values): 1.01
normalized growth (locus YDR334W, strain swr1, hits give low values): 1.02
normalized growth (locus YDR335W, strain msn5, hits give low values): 1.03
normalized growth (locus YDR388W, hits give low values): 1.02
normalized growth (locus YDR392W, strain spt3, hits give low values): 0.957
normalized growth (locus YDR502C, strain sam2, hits give low values): 1.01
normalized growth (locus YEL003W, strain gim4, hits give low values): 0.995
normalized growth (locus YEL037C, strain rad23, hits give low values): 1.02
normalized growth (locus YEL061C, strain CIN8 (second series), hits give low values): 1.02
normalized growth (locus YEL061C, strain CIN8, hits give low values): 1.01
normalized growth (locus YER015W, strain faa2, hits give low values): 1.03
normalized growth (locus YER016W, strain bim1, hits give low values): 1.02
normalized growth (locus YER110C, hits give low values): 1.03
normalized growth (locus YER111C, strain swi4, hits give low values): 1.03
normalized growth (locus YER155C, strain BEM2 (second series), hits give low values): 1.02
normalized growth (locus YER155C, strain BEM2, hits give low values): 1
normalized growth (locus YER167W, strain BCK2, hits give low values): 0.996
normalized growth (locus YFR010W, strain ubp6, hits give low values): 1.02
normalized growth (locus YGL078C, strain dbp3, hits give low values): 1.01
normalized growth (locus YGL086W, strain mad1, hits give low values): 1.02
normalized growth (locus YGL167C, strain pmr1, hits give low values): 1.02
normalized growth (locus YGL173C, strain kem1, hits give low values): 1.03
normalized growth (locus YGL227W, strain vid30, hits give low values): 1.04
normalized growth (locus YGL240W, strain doc1, hits give low values): 1.03
normalized growth (locus YGL248W, strain PDE1, hits give low values): 1.03
normalized growth (locus YGL253W, strain hxk2, hits give low values): 1.02
normalized growth (locus YGR135W, strain pre9, hits give low values): 1.02
normalized growth (locus YGR252W, strain gcn5, hits give low values): 1
normalized growth (locus YHR013C, strain ard1, hits give low values): 1.05
normalized growth (locus YHR027C, strain rpn1, hits give low values): 1.02
normalized growth (locus YHR030C, strain SLT2, hits give low values): 1.01 and 1.08
normalized growth (locus YHR079C, strain IRE1 (second series), hits give low values): 1.02
normalized growth (locus YHR079C, strain IRE1, hits give low values): 1.05
normalized growth (locus YHR094C, strain hxt1, hits give low values): 1.01
normalized growth (locus YHR129C, strain ARP1, hits give low values): 1.01
normalized growth (locus YHR142W, strain chs7, hits give low values): 1.06
normalized growth (locus YHR200W, strain rpn10, hits give low values): 1.02
normalized growth (locus YIL066C, strain RNR3, hits give low values): 1.01
normalized growth (locus YIL073C, strain SPO22, hits give low values): 1.04
normalized growth (locus YIL125W, strain kgd1, hits give low values): 1.03
normalized growth (locus YIR030C, strain dcg1, hits give low values): 1.02
normalized growth (locus YJL092W, strain hpr5, hits give low values): 1.02
normalized growth (locus YJL095W, strain BCK1 (second series), hits give low values): 1.02
normalized growth (locus YJL095W, strain BCK1, hits give low values): 1.04 and 1.03
normalized growth (locus YJL115W, strain asf1, hits give low values): 1.01
normalized growth (locus YJL129C, strain trk1, hits give low values): 1
normalized growth (locus YJL134W, strain LCB3, hits give low values): 1.01
normalized growth (locus YJL154C, strain vps35, hits give low values): 1.04
normalized growth (locus YJL164C, strain tpk1, hits give low values): 1.03
normalized growth (locus YJL166W, strain qcr8, hits give low values): 1.02
normalized growth (locus YJL168C, strain set2, hits give low values): 1.02
normalized growth (locus YJL187C, strain SWE1 (second series), hits give low values): 1.03
normalized growth (locus YJL187C, strain SWE1, hits give low values): 1.02
